From PubChem BioAssay AID488969 (Vanderbilt High Throughput Screening Facility, 2010)
The full ranking holds about 110,000 compounds; the median of “z-score” is about -0.1, and the highest 2% start at about 2. Shown is part of a subset that was picked to be rich in the highest values. Active and inactive are the calls of the source.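 How the source made its calls: active means z-score in the third read window above 3 or below -3; inactive means the rest.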

Biological target: Metabotropic glutamate receptor 8 (Rattus norvegicus) (UniProt P70579)
Sequence (P70579 whole entry, looked up): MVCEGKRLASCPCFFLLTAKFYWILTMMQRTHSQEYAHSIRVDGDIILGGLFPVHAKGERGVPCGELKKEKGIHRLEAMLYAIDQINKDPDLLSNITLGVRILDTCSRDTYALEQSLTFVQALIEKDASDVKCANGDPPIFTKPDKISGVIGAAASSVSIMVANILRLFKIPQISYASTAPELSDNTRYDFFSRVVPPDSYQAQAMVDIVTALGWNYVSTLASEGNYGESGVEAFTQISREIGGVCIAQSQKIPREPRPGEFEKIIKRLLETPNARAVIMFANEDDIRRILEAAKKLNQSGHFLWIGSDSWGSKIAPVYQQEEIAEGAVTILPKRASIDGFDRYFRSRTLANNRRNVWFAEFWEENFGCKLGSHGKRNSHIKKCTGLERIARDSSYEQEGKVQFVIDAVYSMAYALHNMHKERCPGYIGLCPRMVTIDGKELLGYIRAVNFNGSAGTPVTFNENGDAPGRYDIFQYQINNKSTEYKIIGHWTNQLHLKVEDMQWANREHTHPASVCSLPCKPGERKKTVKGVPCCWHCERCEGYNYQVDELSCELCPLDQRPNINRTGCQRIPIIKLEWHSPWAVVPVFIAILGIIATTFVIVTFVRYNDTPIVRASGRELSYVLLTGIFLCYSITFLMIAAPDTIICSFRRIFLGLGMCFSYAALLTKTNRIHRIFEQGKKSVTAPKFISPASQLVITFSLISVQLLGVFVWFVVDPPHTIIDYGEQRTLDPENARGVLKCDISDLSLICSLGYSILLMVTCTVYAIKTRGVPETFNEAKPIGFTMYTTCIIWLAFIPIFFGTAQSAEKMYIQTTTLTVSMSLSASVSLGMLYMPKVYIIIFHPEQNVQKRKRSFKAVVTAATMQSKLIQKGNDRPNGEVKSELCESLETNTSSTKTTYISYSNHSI
Experiment: mGluR8 Gi/Go-coupled signaling modulation – cell-based, rat, thallium flux, HTS, primary screen (AID 488969)
Conditions: HEK293 rat mGluR8, GIRK (G protein-gated inwardly rectifying potassium channel) thallium flux, FluoZin2; at 10 µM; stronger effect = higher value; submaximal glutamate (EC20) added with thallium

Row | SMILES | z-score
1 | CC(C)(C)C1CCC(OCC(O)CN2CCN(c3ccccc3)CC2)CC1 (stereo not given) | -0.235
2 | O=C(N/N=C/C=C/c1ccc2c(c1)OCO2)c1ccc([N+](=O)[O-])cc1 | 0.0517
3 | CCOC(=O)CSc1nc2ccccc2c(=O)n1C1CCCC1 | 0.684
4 | CC/C(=N\NC(=O)c1csc(C)c1C)c1cccs1 | 1.32
5 | S=C(Nc1ccc(Cl)cc1Cl)N1CCOCC1 | -0.325
6 | CC(C)(C)NC(=O)C(c1ccncc1)N(C(=O)c1csnn1)c1ccccc1 (stereo not given) | 6.21 (active)
7 | O=C(CSc1cc(Cl)ccc1Cl)NCC1CCCO1 (stereo not given) | -0.0958
8 | COc1cc(NC(=O)CN(C)Cc2ccc(OC(F)F)cc2)c(C)cc1[N+](=O)[O-] | -0.0913
9 | Oc1ccc(-c2n[nH]c(=S)n2Cc2ccco2)cc1 | -0.11
10 | CCNC(=S)N/N=C/c1ccco1 | 0.768
11 | O=C(NC(Nc1nc2ccc([N+](=O)[O-])cc2s1)(C(F)(F)F)C(F)(F)F)c1ccccc1 | 6.52 (active)
12 | Nc1ccc(C(=O)OCC(=O)NC2CCCc3ccccc32)cc1[N+](=O)[O-] (stereo not given) | -0.347
13 | N/C(=N\OC(=O)c1ccc(Cl)c(Cl)c1)c1cccnc1 | -0.145
14 | CN1CCN(/C=C2\SC(=S)NC2=O)CC1 | -0.54
15 | Cc1ccccc1C(=O)NNC(=O)C(=O)Nc1cccc(Cl)c1C | 6.02 (active)
16 | CCn1c(CCn2ccnc2C)n[nH]c1=S | 0.253
17 | CCN(CC)C(=O)CSc1ncnc2sc(-c3ccccc3)cc12 | 7.95 (active)
18 | Cc1ccc(/C=C2/NC(=O)N(Cc3ccccc3)C2=O)s1 | -0.0544
19 | Cc1cccc(/C(N)=N/OC(=O)c2ccc(Cl)cc2Cl)c1 | -0.137
20 | Cc1ccc(NC(=O)CN(C)S(=O)(=O)c2cnc[nH]2)cc1C | 2.45
21 | CCCC(=O)NC(=S)Nc1cccc(NC(=O)c2ccc(Cl)cc2Cl)c1 | -0.0719
22 | NC(=O)CSc1nc(O)cc(=O)n1-c1ccccc1 | 0.418
23 | COc1cc(OC)cc(-n2nnnc2SCC(=O)N2CCCC2)c1 | 0.154

Row | SMILES | z-score
24 | COC(=O)CN(c1nc(C)cc(OC)n1)S(=O)(=O)c1ccccc1 | -0.5
25 | Cc1ccc(CNC(=O)C(Cc2ccccc2)NS(=O)(=O)c2ccc3c(c2)CCC(=O)N3)cc1 (stereo not given) | 0.0976
26 | O=C(Nc1cc(Cl)ccc1N1CCCCC1)c1cccs1 | -0.311
27 | Cc1nc(NCCc2ccccc2F)c(C#N)c(C)c1[N+](=O)[O-] | 0.24
28 | Cc1ccc(S(=O)(=O)N2CCOCC2)cc1NC(=O)Cn1ccsc1=N | 0.262
29 | Cc1nn(C)c(C)c1CNC(=O)c1nn2c(c1Cl)NC(c1cccs1)CC2C(F)(F)F (stereo not given) | -0.0188
30 | O=C(Nc1nc(-c2cc(Cl)sc2Cl)cs1)c1ccc(Br)s1 | 0.0927
31 | CCn1c(SCC(=O)Nc2cccc(NC(C)=O)c2)nnc1C(C)C | -0.322
32 | Cc1cccc(NC(=O)COC(=O)c2ccc3c(=O)n4c(nc3c2)CCC4)c1 | 2.19
33 | CCOC(=O)c1ccc(N2C(=O)CC(N3CCC(O)(c4ccc(Cl)cc4)CC3)C2=O)cc1 (stereo not given) | 0.433
34 | CC(C)[C@H](NC(=O)c1ccccc1F)C(=O)Nc1nc2c(s1)CCCC2 | 2.3
35 | CS(=O)(=O)N(Cc1ccccc1)c1ccc(C(=O)NC2CCCCC2O)cc1 (stereo not given) | 0.252
36 | O=C(Cc1csc(Nc2nc(=S)[nH]c3ccccc23)n1)NCc1ccccc1Cl | 3.83 (active)
37 | O=C(CN1CCOCCOCCOCC1)Nc1ccccc1 | 0.274
38 | O=c1c2c3c(sc2nc2n1CCCC2)CCCCC3 | -0.277
39 | O=C(CCc1ccccc1)NNC(=S)NC(=O)c1ccccc1 | 1.13
40 | CCOC(=O)c1c(C)[nH]c(C(=O)COC(=O)CNC(=O)c2ccc(Cl)cc2)c1C | 5.97 (active)
41 | NNC(=O)C=C1CCN(c2ncc(C(F)(F)F)cc2Cl)CC1 | 0.00385
42 | Cc1ccc(CNCCC2=CCCCC2)cc1 | 2.07
43 | O=C(NCCCn1ccnc1)Nc1ccc(Cl)cc1Cl | -0.326
44 | Cc1c(C(=O)NCc2cccnc2)oc2ccc(S(=O)(=O)N3CCC4(CC3)OCCO4)cc12 | 5.95 (active)
45 | CCN(CC)CC(=O)Nc1ccc2c(c1)Nc1ccccc1CC2 | 2.49
46 | COC(=O)c1cc(NC(=O)c2c(Cl)cnn2C)cc(C(=O)OC)c1 | -0.191

Row | SMILES | z-score
47 | CCOC(=O)c1csc(NC(=O)Nc2cccc(Cl)c2)n1 | -0.0455
48 | Cc1cc2cc(OCC(=O)O)ccc2n1C | 0.494
49 | O=C(Nc1ccc2oc(-c3ccccc3)nc2c1)C1CCCO1 (stereo not given) | -0.123
50 | O=C(Cn1cnc2c(nnn2Cc2ccc(F)cc2)c1=O)N1CCCCC1 | 0.251
51 | Cc1ccc(-c2nnn(CC(=O)NC3CC4CCC3C4)n2)cc1 (stereo not given) | 5.1 (active)
52 | S=c1[nH]nc(-c2ccco2)n1/N=C/c1ccc(Br)s1 | 4.39 (active)
53 | COc1ccc(/C=C2/SC(=O)N(CC(O)Cn3c4ccccc4c4ccccc43)C2=O)cc1 (stereo not given) | -0.167
54 | CCOC(=O)c1ccc(Nc2ncnc3nc[nH]c23)cc1 | -0.0179
55 | Cc1ccc(C(=O)Oc2ccc(Cl)c3cccnc23)cc1[N+](=O)[O-] | 0.387
56 | CCNC(=S)Nc1scc(-c2ccccc2)c1C(=O)OCC | 6.92 (active)
57 | CCOC(=O)CSc1nnc(Cc2ccccc2)n1-c1cccc(Cl)c1 | -0.436
58 | O=C(NCC(c1cccs1)N1CCOCC1)c1ccccc1NS(=O)(=O)c1ccc(Cl)c([N+](=O)[O-])c1 (stereo not given) | -0.572
59 | COc1ccccc1N1CCN(C(=O)CCCN2C(=O)c3cccc4cccc(c34)C2=O)CC1 | -0.334
60 | CCOC(=O)c1c(C)oc2ccc(O)c(CN3CCCCC3)c12 | 3.52 (active)
61 | Cc1noc(NS(=O)(=O)c2ccc(NC(=O)CS(=O)(=O)c3ccccc3)cc2)c1C | 0.155
62 | CCc1ccc(NC(=O)CCn2ccnc2C)cc1 | 0.306
63 | CC(C)(C)c1ccc(C(=O)NCc2cccnc2)cc1 | 0.116
64 | Cc1ccc(-n2nc(CN3CCOCC3)c(-c3ccccc3)c2N)c(C)c1 | -0.0359
65 | CCOC(=O)c1cnc(-c2ccccc2)nc1Oc1ccc(C)cc1 | 2.4
66 | CC(=O)NC(=S)Nc1ccc(-c2nc3ccc(C)cc3s2)cc1 | 0.23
67 | COC(=O)c1sccc1NC(=O)c1c(C)cc(=O)oc1C | -0.28
68 | CC(C)(C)N=C1NN=C(c2cc3ccccc3o2)CS1 | -0.336
69 | CCn1ncc(Cl)c1C(=O)Nc1ccncc1 | -0.171

Row | SMILES | z-score
70 | O=C(N/N=C/c1ccco1)c1ccncc1 | 0.0764
71 | CCc1ccc(/C=c2\s/c(=C\C(=O)C(C)(C)C)[nH]c2=O)cc1 | 7.24 (active)
72 | COc1ccc(/C=N/n2c(-c3cccs3)n[nH]c2=S)cc1 | 2.46
73 | Cc1ccc(NC(=O)Cn2nnc(-c3ccccc3NC(=O)c3cccs3)n2)cc1 | -0.57
74 | Cn1cccc1CNC1CCCC1 | -1.43
75 | N/C(=N\OC(=O)c1cccc(Br)c1)c1ccc(Br)cc1 | -0.325
76 | CCCCCn1c(N)c(-c2nc3ccccc3s2)c2c([N+](=O)[O-])nn(CC)c(=O)c21 | -0.75
77 | O=S(=O)(NCc1ccccc1)c1ccc(Cl)c(S(=O)(=O)NCc2ccccc2)c1 | 0.165
78 | O=c1c2c3c(sc2nc2n1CCCCC2)CCC3 | -0.21
79 | N=c1oc2ccccc2cc1-c1nc(-c2ccc(Cl)cc2)cs1 | -0.248
80 | COc1ccc(Cn2c(=S)[nH]c3ccsc3c2=O)cc1 | 3.86 (active)
81 | CC(C)C(=O)Nc1nnc(CCc2nnc(NC(=O)C(C)C)s2)s1 | 0.549
82 | CCc1ccc(S(=O)(=O)NCCc2csc(-c3cccnc3)n2)s1 | -0.459
83 | O=C(CCCC(=O)NC1CCCC1)NC1CCCC1 | -0.0851
84 | CC(C)OC(=O)/C(=C/c1cccnc1)NC(=O)c1ccccc1 | 3.22 (active)
85 | CC1CCCCN1C(=O)NC12CC3CC(CC(C3)C1)C2 (stereo not given) | -0.518
86 | Cc1ccc(NC(=O)NNC(=O)c2cccs2)cc1 | 0.53
87 | Cc1cc(C(=O)N2CCN(C(c3ccccc3)c3ccccc3)CC2)no1 | -0.079
88 | CC(C)(C)c1cnnn1-c1ccc(-c2csc(N)n2)cc1 | -0.0644
89 | CCCc1ccccc1OCCNC(C)=O | -0.472
90 | COc1cccc(C(=O)N/N=C(/CCC(=O)O)c2ccccc2)c1 | -0.189
91 | Cc1ccsc1C1Nc2ccccc2C(=O)N1O (stereo not given) | -0.218
92 | CCCNC(=S)Nc1ccc(Cl)cc1C | -0.142

Row | SMILES | z-score
93 | COc1ccc(OC)c(-n2c(-c3cnccn3)n[nH]c2=S)c1 | -0.441
94 | Cc1ccc(NC(=O)CC(O)(C(F)(F)F)C(F)(F)F)cc1 | -0.185
95 | O=c1c2cc(Cl)ccc2[nH]c(=S)n1Cc1ccco1 | 16.1 (active)
96 | CCOc1ccc(-c2nnc(NC(=O)CCCOc3cccc(C)c3)o2)cc1 | 3.62 (active)
97 | CC1CCCCN1CCNc1nc(=S)[nH]c2ccccc12 (stereo not given) | -0.105
98 | Cn1ccnc1SCC(=O)Nc1ccccc1 | 0.326
99 | CCNC(=S)NNC(=O)c1csc(CC)c1 | -0.163
100 | COc1ccc(-n2cc(-c3ccccc3)[nH]c2=S)cc1 | 11.4 (active)
101 | CN1CCC(N(C)C(=S)Nc2ccc(SC(F)F)cc2)CC1 | -0.0288
102 | NC(=O)CCn1nc(-c2ccc(Cl)cc2)c2ccccc2c1=O | -0.686
103 | CC(NC(=O)COC(=O)/C=C/c1ccc([N+](=O)[O-])cc1)c1ccccc1 (stereo not given) | -0.366
104 | O=C(c1ccccc1Cl)N1CCc2ccccc2C1 | -1.42
105 | Cc1ccc(N=Cc2cc3c(cc2O)OC(N)=C(C#N)C3c2ccccc2)cc1 (stereo not given) | 6.28 (active)
106 | COc1ccnc(N2CCN(c3ccccc3)CC2)c1C#N | 0.0026
107 | CCN1C(=O)/C(=C\N2CCCc3ccccc32)SC1=S | -0.289
108 | CCCCOC(=O)CNc1n[nH]c(=S)[nH]c1=O | 0.182
109 | FC(F)(F)COc1nc(OCC(F)(F)F)nc(N2CCN(c3ccccc3)CC2)n1 | -0.193
110 | C/C(=N\NC(=O)c1nonc1N)c1cccs1 | 0.127
111 | COc1ccc(CCNC(=O)c2ccc(-c3ccc([N+](=O)[O-])cc3)o2)cc1OC | -0.544
112 | Oc1cccc(NC(=S)Nc2cccnc2)c1 | -0.756
113 | S=c1[nH]nc(-c2ccco2)n1/N=C/c1ccccc1Cl | 1.07
114 | O=C(NNC(=S)NC(=O)c1cccnc1)c1ccc(Cl)cc1 | 0.171
115 | O=C1OC2(CCCCC2)OC(=O)C1=CNc1ccc2c(c1)OCO2 | 0.207
